Laboratory results reported in PubChem BioAssay.

Each compound was assayed against Follistatin-related protein 3 (Homo sapiens) (UniProt O95633) (assay: compounds binding follistatin-related protein 3 – biochemical, small-molecule microarray, 635 nm fluorescence, primary screen (AID 1105;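 also: score merges emission near 667 nm and signal to noise per printed spot across three slides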)). Settings: FSTL3 binding, higher = more signal.
Follistatin-related protein 3 (Homo sapiens), sequence (O95633 whole entry, looked up): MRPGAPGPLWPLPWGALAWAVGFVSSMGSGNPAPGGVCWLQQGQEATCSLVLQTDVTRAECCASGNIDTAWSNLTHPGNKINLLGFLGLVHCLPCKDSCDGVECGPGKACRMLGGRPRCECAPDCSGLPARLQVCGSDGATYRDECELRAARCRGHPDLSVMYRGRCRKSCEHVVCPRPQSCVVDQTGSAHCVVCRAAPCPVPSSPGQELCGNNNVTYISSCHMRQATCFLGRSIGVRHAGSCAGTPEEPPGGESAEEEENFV

Row | Structure (SMILES) | composite z-score
1 | CC(CO)N1C(=O)[C@@H]2C3C(=O)OCCC/C=C\[C@H]3OC23C=CCN(C(C)(C)C)C(=O)[C@@H]13 (stereo not given in full) | 0.0856
2 | CN1C(=O)C2C=CC(C(O)c3ccccc3)N(N(c3ccccc3)c3ccccc3)C2C1=O (stereo not given) | 0.455
3 | C=CCOC(=O)[C@H]1[C@@H]2C(=O)O[C@@H](c3ccccc3)[C@@H](c3ccccc3)N2[C@@H](c2ccc(OCCOC(=O)[C@@H]3C[C@@H]4C(=O)N[C@@H](CCCCNC(C)=O)C(=O)N4[C@@H]3c3ccc(O)cc3)cc2)[C@]12C(=O)Nc1ccccc12 | 1.28
4 | C[C@H]1C2[C@H](Cc3ccccc3)NC(=O)[C@]23C(=O)N[C@H](Cc2ccccc2)C(=O)N2CCC[C@H]2C(=O)NC/C=C\C/C=C/C3[C@@H]2O[C@]12C (stereo not given in full) | 0.801
5 | CC(C)C(O)C1C=CC2C(=O)NC(=O)C2N1Nc1ccc(Cl)cc1Cl (stereo not given) | -0.265
6 | COC(=O)C(CC#Cc1ccc2c(c1)[C@]1(C(=O)N2)[C@H](C(=O)Nc2nc3ccccc3s2)[C@H]2C(=O)O[C@H](c3ccccc3)[C@H](c3ccccc3)N2[C@@H]1c1ccc(O)cc1)C(=O)OC | 1.4
7 | CC(C)C(O)C1C=CC2C(=O)N(c3ccccc3)C(=O)C2N1Nc1ccc([N+](=O)[O-])cc1 (stereo not given) | 0.29
8 | CC(C)C[C@@H]1NC(=O)[C@@H]2C[C@H](C(=O)NCc3ccc(F)cc3)[C@H](c3cccc(OCCO)c3)N2C1=O | 0.946
9 | CCCC[C@H]1OB(O)C[C@H]2C1=C(COC)C[C@H]1C(=O)N(C)C(=O)[C@H]12 | 0.564
10 | COCCOC(=O)N1C(=O)[C@@]2(c3cc(C#Cc4ccc(OC)cc4)ccc31)[C@H](c1ccccc1OCCO)N1[C@H](c3ccccc3)[C@H](c3ccccc3)OC(=O)[C@H]1[C@@H]2C(=O)NC[C@H](O)c1ccccc1 | 1.43
11 | CCOC(=O)C[C@H]1[C@H](OC(=O)c2ccc(C(=O)c3ccccc3)cc2)[C@@H](NC(=O)c2ccccc2)c2cc(OCCCO)ccc2N1C(=O)c1ccc2ccccc2n1 | 0.399
12 | O=C(c1ccccc1)N1C(=O)[C@@]2(Cc3ccccc31)N=C(c1ccc(OCCCO)cc1)O[C@H]2c1ccccc1 | 1.22
13 | Cc1ccc(N2C(=O)c3ccccc3[C@@H](C(=O)NC3CC3)[C@@H]2c2ccc(CO)cc2)nc1 | -1.38
14 | [N-]=[N+]=Nc1ccccc1[C@@H]1OC(c2ccc(OCCCO)cc2)=N[C@]1(CCS(=O)(=O)c1ccccc1)C(N)=O | 1.22
15 | COC(=O)C(CC#Cc1ccc2c(c1)[C@]1(C(=O)N2)[C@H](C(=O)Nc2nc3ccccc3s2)[C@H]2C(=O)O[C@H](c3ccccc3)[C@H](c3ccccc3)N2[C@@H]1c1ccccc1OCCO)C(=O)OC | 0.701
16 | CCOC(=O)C[C@H]1[C@H](OC(=O)c2ccc(C(=O)c3ccccc3)cc2)[C@@H](NC(=O)CC(C)C)c2cc(OCCCO)ccc2N1C(=O)c1ccc2ccccc2n1 | 1.41
17 | C=CC[C@]1(C(=O)NCc2ccccc2)N=C(c2ccc(OCCCO)cc2)O[C@H]1c1ccccc1N=[N+]=[N-] | 0.637
18 | OCCCC1=CC(c2cccs2)N(Cc2cc3c(cc2Br)OCO3)CC1 (stereo not given) | -0.0688

Row | Structure (SMILES) | composite z-score
19 | COc1ccc(C#Cc2ccc3c(c2)[C@]2(C(=O)N3)[C@H](C(=O)Nc3nc4ccccc4s3)[C@H]3C(=O)O[C@H](c4ccccc4)[C@H](c4ccccc4)N3[C@@H]2c2ccc(O)cc2)cc1 | 1.48
20 | NC(=O)[C@@H]1[C@H]2C(=O)O[C@H](c3ccccc3)[C@H](c3ccccc3)N2[C@H](c2ccc(O)cc2)[C@@]12C(=O)Nc1ccccc12 | -1.06
21 | CCCCC(CC)C(O)C1C=CC2C(=O)N(Cc3ccccc3)C(=O)C2N1n1cnnc1 (stereo not given) | 0.0568
22 | O=C1O[C@H](c2ccccc2)[C@H](c2ccccc2)N2[C@H]1[C@@H](C(=O)N1CCCCCCC1)[C@]1(C(=O)Nc3ccc(C#CCCO)cc31)[C@H]2c1ccccc1OCCO | 1.79
23 | C=CCNC(=O)[C@H]1[C@@H]2C(=O)O[C@@H](c3ccccc3)[C@@H](c3ccccc3)N2[C@@H](c2ccccc2OCCO)[C@]12C(=O)Nc1ccc(C#CCCO)cc12 | 0.229
24 | COc1ccc(C#Cc2ccc3c(c2)[C@]2(C(=O)N3)[C@H](c3ccccc3OCCO)N3[C@H](c4ccccc4)[C@H](c4ccccc4)OC(=O)[C@H]3[C@@H]2C(=O)Nc2nc3ccccc3s2)cc1 | 1.27
25 | CN1C(=O)C2C=CC(C(O)C3CC=CCC3)N(N(c3ccccc3)c3ccccc3)C2C1=O (stereo not given) | 0.184
26 | O=C1O[C@@H](c2ccccc2)[C@@H](c2ccccc2)N2[C@@H](c3ccccc3OCCO)[C@]3(C(=O)Nc4ccccc43)[C@@H](C(=O)Nc3nc4ccccc4s3)[C@H]12 | 0.799
27 | O=C1NC(=O)C2C1C=CC(C(O)c1cc(C(F)(F)F)cc(C(F)(F)F)c1)N2Nc1ccccn1 (stereo not given) | 0.431
28 | O=C(N1CCCCC1)[C@]1(Cc2ccccc2)N=C(c2ccc(OCCCO)cc2)O[C@@H]1c1ccccc1 | 0.512
29 | CC(C)c1ccc(NN2C(C(O)c3ccc(B(O)O)cc3)C=CC3C(=O)N(c4ccccc4)C(=O)C32)cc1 (stereo not given) | 1.38
30 | NC(=O)NCC#Cc1ccc2c(c1)[C@]1(C(=O)N2)[C@H](c2ccc(O)cc2)N2[C@H](c3ccccc3)[C@H](c3ccccc3)OC(=O)[C@H]2[C@@H]1C(=O)O | -0.966
31 | Cc1ccccc1C(O)C1C=CC2C(=O)N(c3ccccc3)C(=O)C2N1Nc1ccc(C(C)C)cc1 (stereo not given) | 1.23
32 | COc1ccc(CCNC(=O)[C@@H]2c3ccccc3C(=O)N(Cc3ccccc3Cl)[C@H]2c2ccc(CO)cc2)cc1 | -0.182
33 | O=C(NC1CC1)[C@@H]1c2ccccc2C(=O)N(Cc2ccccc2Cl)[C@H]1c1ccc(CO)cc1 | 0.654
34 | Cc1nc2cc(Br)ccc2c(=O)o1 | 0.846
35 | CCN(CC)c1ccc(N2CC=CC34O[C@@H]5C=CCCOC(=O)C5[C@H]3C(=O)N(CCCCCCO)[C@@H]4C2=O)cc1 (stereo not given in full) | -0.879
